Screening data (PubChem)
Beta cell apopt: beta cell apoptosis inhibition; INS-1E cytokine-induced death, ATP luminescence, 48 h; percent of positive-control rescue, neutral wells zero; protection from apoptosis, % (concentration not given with the values); AID 435005; hit rate 0.8% among 300,000;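 active = Every replicate reaches about 75%, or at least half do and their mean reaches it too, limit read from the data; inconclusive = At least half of replicates reach the limit but their mean does not; inactive = Under half of replicates reach the limit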;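 note: 0% = cytokine-treated negative control wells and 100% = positive control rescue; higher means more ATP so stronger rescue from cytokine killing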
CSC inhib: blocks cancer stem cells | AID 2717 | hit rate 1.1% among 300,000 | inhibition, % at 7.5 µM | cancer stem cell-like cells viability, luminescence; in the data active = inhibition above about 75%; inconclusive = no clear call, values can overlap the other calls; tested in HMLE shEcad cells
Mdm2 MdmX PPI: human Mdm2/MdmX binding inhibition; O15151+Q00987; SaOS-2 split-luciferase Mdm2/MdmX complementation, luminescence; inhibition, % at 8 µM; hit rate 3% among 330,000; AID 485346;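 active = inhibition of at least 50% at 8 µM in the primary screen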
Target sequence (O15151 whole entry, looked up): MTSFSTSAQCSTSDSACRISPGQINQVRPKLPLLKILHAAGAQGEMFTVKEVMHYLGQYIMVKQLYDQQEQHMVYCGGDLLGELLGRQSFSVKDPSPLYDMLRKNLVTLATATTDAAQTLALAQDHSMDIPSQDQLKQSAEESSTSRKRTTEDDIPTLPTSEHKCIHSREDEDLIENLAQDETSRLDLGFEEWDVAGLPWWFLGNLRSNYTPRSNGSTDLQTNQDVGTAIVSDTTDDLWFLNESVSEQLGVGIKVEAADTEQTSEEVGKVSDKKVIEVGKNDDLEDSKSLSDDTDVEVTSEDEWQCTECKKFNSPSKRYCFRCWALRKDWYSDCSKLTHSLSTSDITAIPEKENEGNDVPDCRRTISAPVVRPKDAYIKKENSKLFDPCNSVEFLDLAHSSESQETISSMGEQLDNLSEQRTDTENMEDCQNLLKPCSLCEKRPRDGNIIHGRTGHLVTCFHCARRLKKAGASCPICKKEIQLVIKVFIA
Target sequence (Q00987 whole entry, looked up): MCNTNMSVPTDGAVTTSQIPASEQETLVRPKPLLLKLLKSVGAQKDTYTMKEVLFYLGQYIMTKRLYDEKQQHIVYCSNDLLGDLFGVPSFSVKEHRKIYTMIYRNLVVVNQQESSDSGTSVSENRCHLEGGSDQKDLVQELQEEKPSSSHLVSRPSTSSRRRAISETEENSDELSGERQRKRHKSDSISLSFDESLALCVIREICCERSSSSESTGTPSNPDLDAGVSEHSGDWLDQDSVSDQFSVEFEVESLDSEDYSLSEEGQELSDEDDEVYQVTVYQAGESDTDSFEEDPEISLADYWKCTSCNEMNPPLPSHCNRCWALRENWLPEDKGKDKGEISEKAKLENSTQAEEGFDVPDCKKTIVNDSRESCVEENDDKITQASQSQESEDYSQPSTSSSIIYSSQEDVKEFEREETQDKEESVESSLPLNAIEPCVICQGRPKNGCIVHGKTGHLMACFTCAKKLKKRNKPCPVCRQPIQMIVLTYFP
MPTP block: blocks calcium-induced mitochondrial swelling. hit rate 1.4% among 360,000. isolated mouse mitochondria, Ca2+ swelling absorbance, 30 min. inhibition, % at 10 µM. AID 602449;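 active = inhibition of 50% or more, scaled per plate between neutral and stimulator controls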;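 note: 0% = DMSO wells given calcium and 100% = 1 mM EGTA wells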
SKKanGAS inh: inhibitors of SKKanGAS S. pyogenes growth in kanamycin (SK-promoter or general growth effect); BacTiter-Glo, 6 h; inhibition, % at 7.5 µM; hit rate 1.3% among 300,000;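 active = mean replicate score, as percent of positive control median, at least 50; inconclusive = mean below 50 but one replicate at or above 50; inactive = mean and every replicate below 50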;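 note: strain carries kanamycin resistance gene driven by streptokinase promoter and grows in 40 µg/ml kanamycin; loss of luminescence reflects streptokinase promoter inhibition or plain growth inhibition; 0% = median of DMSO wells and 100% = positive control at its reference dose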
Calb FLC: C. albicans growth modulation with fluconazole | C. albicans CaCi-2 (fluconazole-resistant clinical isolate) + fluconazole, Alamar Blue growth, 48 h | growth inhibition, % (no concentration beside the values) | hit rate 0.57% among 300,000 | AID 1979;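 active = growth inhibition above about 58% in most replicates, limit read from the data, passing the limit was not always enough; inconclusive = exactly half the replicates above a set limit; inactive = most replicates below a set limit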;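 note: all wells also contain fluconazole at 8 µg/ml as a sub-toxic cotreatment; 0% = median of DMSO wells and 100% = median of geldanamycin control wells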
Mdm2-MdmX conf: confirmation of human Mdm2/MdmX interaction inhibitors; shares compounds with Mdm2 MdmX PPI; Mdm2-MdmX binding, luminescent assay; inhibition, % at 8 µM; hit rate 55% among 10,000; in the data active = inhibition above about 40%
FLuc counter: inhibits full-length luciferase, flagging false Mdm2/MdmX hits; shares compounds with Mdm2 MdmX PPI; hit rate 77% among 6,200; SaOS-2 full-length luciferase counterscreen, luminescence; AID 504607; inhibition, % at 8 µM;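 active = mean inhibition at 8 µM reaching about 37%, which flags the compound as non-specific, limit read from the data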;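 note: p53-null SaOS-2 cells with luciferase driven by a doxycycline-inducible promoter; compound on cells about two nights before reading with doxycycline added after day one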
* marks the source's active call; other numbers are inactive results; ? = inconclusive; · = no result shown. Hits are enriched below; roughly 5.4% of the tested compounds scored in any of these assays.

SMILES	Beta cell apopt	CSC inhib	Mdm2 MdmX PPI	MPTP block	SKKanGAS inh	Calb FLC	Mdm2-MdmX conf	FLuc counter
CN1CCCCC1CCN1c2ccccc2Sc2ccc(S(C)=O)cc21 (configuration not stated)	-11.8	3.1	24.2	1.4	1.2	-15.2	·	·
O=C(NCCCl)Nc1cc([N+](=O)[O-])ccc1Cl	-2.8	-30.3	16.6	1.4	-8.3	-25.9	·	·
CC(=O)N1C(=S)NC(=O)/C1=C1/C(=O)N(CC(=O)Nc2cccc(C)c2)c2ccccc21	-0.6	16.1	-11.6	0.6	-8.2	35.0	·	·
O=C(CN1CCN(Cc2ccccc2)CC1)N1CCCc2ccccc21	0.2	-3.6	-10.4	-0.4	4.3	-6.1	·	·
COc1ccc(C(CCNCc2ccc(OC(C)C)cc2)C(C)C)cc1 (configuration not stated)	57.0	35.0	84.6*	39.9	-1.9	14.8	38.9	71.1*
Cc1nc(N)c(C#N)c(-c2cccnc2)c1C	-17.1	-16.1	51.1*	-1.2	1.7	5.2	28.1	·
O=S(=O)(Nc1ncccn1)c1ccc(NC(=S)N2CCN(c3cccc(C(F)(F)F)c3)CC2)cc1	-3.4	5.3	9.7	-0.1	15.2	12.6	·	·
CCOc1ccc(-n2cc(-c3ccccc3)c3c(=O)[nH]cnc32)cc1	-9.9	-0.9	18.3	0.1	-6.4	2.4	·	·
CC(C)C[C@H]1C(=O)N2CCC[C@H]2[C@]2(O)O[C@](NC(=O)C3C=C4c5cccc6[nH]c(Br)c(c56)C[C@H]4N(C)C3)(C(C)C)C(=O)N12 (some centres not stated)	10.7	2.4	61.2*	-1.1	15.7	·	27.6	·
COc1ccc(C(=O)CSc2nnc(-c3ccoc3C)n2CC2CCCO2)cc1 (configuration not stated)	-11.3	-6.1	-20.0	18.9	0.1	12.2	·	·
O=C(COC(=O)Cc1ccc(Cl)cc1Cl)Nc1ccc(OC(F)F)cc1	-7.2	-13.3	6.2	1.0	-8.0	32.9	·	·
O=C(Nc1cc(F)ccc1F)C1CCCN1S(=O)(=O)c1cccc2nsnc12 (configuration not stated)	0.1	-11.8	14.9	-0.2	-4.3	-1.6	·	·
COc1ccc(C(=O)Nn2c(SCC(=O)NC3CCCCC3)nc3ccccc3c2=O)cc1	·	17.5	18.4	-7.5	5.6	-47.0	·	·
O=C(N/N=C/c1cccs1)c1cccc(S(=O)(=O)Nc2ccc(Cl)cc2)c1	-0.1	-3.7	31.1	10.2	-4.4	-7.5	·	·
Cc1ccc(Nc2nc(N/N=C\c3ccc4c(c3)OCO4)nc(N3CCOCC3)n2)cc1	2.2	53.8	64.8*	-0.7	?	51.5	57.0*	78.1*
CCN(CC)CCn1c2c(c(SCC(=O)Nc3ccc(C)c(F)c3)nc1=O)CCCC2	0.9	-10.1	23.8	-1.4	-2.6	-4.5	·	·
O=C(Nc1nnc(-c2ccc(F)cc2)o1)c1cc(Cl)sc1Cl	·	·	61.6*	-26.6	104.7*	-6.2	37.5	37.9*
CN(C)c1ccc(/C=C2/SC(=O)N(CCN=C3NS(=O)(=O)c4ccccc43)C2=O)cc1	4.3	0.8	60.5*	6.8	3.8	-3.3	20.9	·
Cc1ccc2[nH]c3c(NCc4ccccc4)ncnc3c2c1	29.5	37.1	13.1	·	4.9	-5.3	·	·
Cn1nnc(NC(=O)c2ccc([N+](=O)[O-])cc2Cl)n1	1.6	-7.3	-8.7	-1.7	3.5	6.6	·	·
COc1ccccc1NC(=O)Nc1cc(NC(=O)Nc2ccccc2OC)c(C)nc1C	50.6	-0.2	56.2*	0.3	2.3	-9.1	33.1	60.6*
COc1ccc(-c2nc3c(C)cc(Br)cn3c2CC2CCCCC2)cc1OC	·	·	·	1.2	·	·	·	·
COC(=O)[C@@]12CCCCN1[C@H](c1ccc(-c3cc(C(C)=O)cs3)c(OC)c1)[C@H]1C(=O)N(C)C(=O)[C@H]12	11.2	6.8	18.5	0.6	·	·	·	·
Cc1cc(C)cc(NC(=S)N(Cc2ccc(Cl)cc2)Cc2ccc(C(=O)O)cc2)c1	-3.0	4.3	-27.3	2.4	-11.5	21.2	·	·
CC(OC(=O)c1ccc(S(=O)(=O)N2CCCCC2)cc1)C(=O)Nc1ccc(C(N)=O)cc1 (configuration not stated)	·	·	53.8*	-2.8	·	·	-16.1	·
SMILES	Beta cell apopt	CSC inhib	Mdm2 MdmX PPI	MPTP block	SKKanGAS inh	Calb FLC	Mdm2-MdmX conf	FLuc counter
CCOc1ccc2nc(N(CCN(C)C)C(=O)c3ccc4c(c3)CCCC4)sc2c1	3.1	-0.2	-0.6	-0.2	-3.1	-9.5	·	·
COC(=O)c1[nH]c2ccc(C)cc2c1NC(=O)NC1CCCCC1	3.2	-5.9	39.2	0.9	-10.5	-9.3	·	·
CC(C)(C)C(=O)NNC(=O)c1cc(C(C)(C)C)nn1Cc1ccccc1	-8.4	-17.9	6.7	1.6	2.6	3.6	·	·
Nc1c(S(=O)(=O)c2cccs2)c2nc3ccccc3nc2n1/N=C/c1cccc(O)c1	14.1	97.0*	78.9*	-2.5	72.3*	8.3	56.5*	86.1*
COc1nc(-c2cccs2)cc(-c2ccc(C)cc2)c1C#N	-1.3	48.6	51.9*	1.8	-9.2	7.8	55.1*	67.2*
CCOC(=O)C1=C(C)N=c2s/c(=C/c3cccc([N+](=O)[O-])c3O)c(=O)n2C1c1cc(OC)c(OC)c(OC)c1 (configuration not stated)	-3.1	9.0	52.1*	8.7	27.1	-5.2	8.6	·
O=C(Nc1nc2cc3c(cc2s1)OCCO3)C1=COCCO1	19.9	12.5	87.2*	-1.2	27.3	-4.1	83.4*	39.3*
O=C(/C=C/c1cccnc1)c1cc(F)ccc1O	-3.7	-0.2	5.6	0.8	-8.9	-12.7	·	·
O=C(CSC1=NCCN1)Nc1cccc(C(F)(F)F)c1	-68.8	-6.4	-18.3	1.0	2.2	-2.9	·	·
COC(=O)c1[nH]c2ccc(C)cc2c1NC(=O)C(C)N1CCN(C2CCCCC2)CC1 (configuration not stated)	-5.4	-9.6	53.4*	-1.2	10.6	-9.2	31.0	·
COc1ccc(-c2c(C#N)c(N)nc3c2CCc2ccccc2-3)cc1OC	67.8	52.9	89.0*	·	19.9	?	85.1*	50.1*
COCCCNC(=O)c1cc2cc(Br)ccc2oc1=O	-1.4	0.6	13.1	-2.0	·	-3.3	·	·
CCOc1ccc(C(=O)OCC(=O)c2c(N)n(C)c(=O)n(C)c2=O)cc1OCC	0.1	-2.2	21.6	-5.2	-1.1	25.2	·	·
OCCNc1c2ccccc2nc2ccccc12	·	12.1	61.1*	-0.4	11.0	32.7	56.5*	36.6*
COc1ccc(NC(=O)c2oc3ccccc3c2NC(=O)COc2ccccc2OC)c(OC)c1	9.5	7.5	69.7*	0.2	-8.6	30.4	-5.4	·
COc1cc(/C=C(\C#N)C(=O)NC2CCCCC2C)ccc1OS(=O)(=O)c1ccc(C)cc1 (configuration not stated)	17.6	156.7*	100.3*	5.4	3.4	-4.2	37.5	·
Cc1ccc(Nc2nc(NCCO)c3ccccc3n2)cc1C	·	·	54.9*	17.1	5.0	-2.1	25.1	·
